Screening results as filed in PubChem BioAssay.
H9c2 protect – myocardial damage modulation in H9c2 cells | H9c2 cardiomyocytes, H2O2 injury protection, ATPLite, 2 h | protection from H2O2 cell death, % at 20 µM | 360,000 compounds, 0.63% hits;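 active = compounds giving at least 50% protection of heart cells from peroxide-induced death in the single-dose screen, raw or plate-pattern-corrected value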;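 note: 0% = DMSO wells with peroxide and 100% = DMSO wells without peroxide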
PfM18AAP inh-1 – PfM18AAP enzyme inhibition | recombinant PfM18AAP, H-Glu-NHMec fluorogenic cleavage | inhibition, % at 7.35 µM | 290,000 compounds, 1.2% hits | AID 1822;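 active = inhibition above the campaign mean inhibition over all tested compounds plus 3 SD, cut at about 28% in these data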;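 note: 0% = plate median of test compound wells and 100% = 2 mM ZnCl2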
PfG6PD inh – PfG6PD (Plasmodium falciparum) enzyme inhibition | PfGluPho enzyme, NADPH resazurin-diaphorase fluorescence | 350,000 compounds, 0.78% hits | inhibition, % at 20 µM | AID 504690;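 active = inhibition reaching at least a set limit at 20 µM in the primary screen, cut at about 59% in these data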;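 note: 0% = DMSO wells with substrate and 100% = DMSO wells lacking glucose-6-phosphate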
ALR inh – human ALR oxidase inhibition via reduced H2O2; P55789; purified ALR, DTT oxidation, H2O2 HRP-luminol luminescence; inhibition, % (test concentration not listed); 290,000 compounds, 3.8% hits;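 active = mean replicate inhibition above about 79%, with every replicate also reaching it, limit read from the data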
PHOSPHO1 block – blocks human PHOSPHO1 phosphatase activity; Q8TCT1; recombinant PHOSPHO1, absorbance phosphatase assay; inhibition, % at 13.3 µM; 290,000 compounds, 1.1% hits; AID 1565; in the data active = inhibition above about 60%
Target sequence (Q8TCT1 whole entry, looked up): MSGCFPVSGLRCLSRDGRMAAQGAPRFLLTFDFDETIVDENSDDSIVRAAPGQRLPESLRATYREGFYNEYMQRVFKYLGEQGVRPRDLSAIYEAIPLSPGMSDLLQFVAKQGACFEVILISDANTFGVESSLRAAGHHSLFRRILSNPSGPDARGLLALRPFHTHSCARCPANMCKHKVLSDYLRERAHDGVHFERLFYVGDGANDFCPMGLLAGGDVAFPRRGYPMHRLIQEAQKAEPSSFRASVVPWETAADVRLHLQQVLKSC
PfM18AAP inh-2 – PfM18AAP inhibition, confirmation; recombinant PfM18AAP, H-Glu-NHMec fluorogenic cleavage; inhibition, % at 7.35 µM; 2,400 compounds, 28% hits; shares compounds with PfM18AAP inh-1;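 active = mean inhibition over replicate wells above the hit cutoff set for the earlier primary screen, cut at about 29% in these data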;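 note: 0% = median of test compound wells and 100% = 2 mM ZnCl2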
CTSL1 confirm – counter-screen for PFM18AAP inhibitors: confirmation of human cathepsin L inhibitors; shares compounds with PfM18AAP inh-1; purified cathepsin L1, Z-Leu-Arg-MCA fluorescence; inhibition, % at 5.96 µM; 2,400 tested, under 10 active; AID 2178;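 active = average inhibition across replicates above the hit cutoff set in the earlier primary screen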;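 note: 0% = median of test compound wells and 100% = Z-Phe-Ala-diazomethylketone 1 µM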
Active calls of the source: *; ? = inconclusive; . = no result shown. This is a sample that favours compounds with a hit; in the whole collection about 5.6% have one here.

SMILES	H9c2 protect	PfM18AAP inh-1	PfG6PD inh	ALR inh	PHOSPHO1 block	PfM18AAP inh-2	CTSL1 confirm
O=[N+]([O-])c1cc2c(cc1/C=N/n1cnnc1)OCO2	8	39*	5	-42	-22	-22	-3
COc1cccc(/C=N/NC(=O)C(C)Sc2ccccc2)c1 (stereo not given)	5	-8	19	-5	29	.	.
CCc1ccc(NC(=O)Nn2cnnc2)cc1	3	55*	-9	-6	46	30*	-4
O=C(COC(=O)CCc1ccccc1)NNC(=O)c1ccccc1	4	.	-7	-2	.	.	.
CC(C)(C)C1CCc2c(sc(NC(=O)CSc3ncn[nH]3)c2C#N)C1 (stereo not given)	-20	34*	40	-1	-6	-17	1
N#C/C(=C\c1ccc(O)c(O)c1)C(=O)N1CCCC1	49	56*	3	100*	12	21	3
O=C(CSc1ncn[nH]1)N1N=C2/C(=C/c3ccco3)CCCC2C1c1ccco1 (stereo not given)	-4	36*	4	-7	87*	1	1
CCOC(=O)CN1C(=O)/C(=C/c2c(F)cccc2Cl)Oc2ccccc21	-5	-8	15	-8	14	.	.
CC(NC(=O)C1CCN(CCOc2ccc(Cl)cc2)CC1)c1cccc2ccccc12 (stereo not given)	-1	.	.	.	.	.	.
CC(C)OCCCNC(=O)C1CC(=O)N(CCc2ccccc2)C1 (stereo not given)	3	-2	-7	-12	46	.	.
Cc1ccc(NC(=O)c2sc3nc(N4CCOCC4)c4c(c3c2N)CC(C)(C)OC4)cc1	-1	39*	49	-13	12	-55	2
CN(CC(=O)Nn1cnnc1)S(=O)(=O)c1ccccc1	-1	32*	3	-5	-1	20	-5
O=[N+]([O-])c1ccc(N/N=C/c2c[nH]c3ccccc23)cc1	-20	37*	34	-5	9	-52	4
Cc1cc(C)nc(NN2C(=O)C=CC2=O)n1	4	-2	15	.	23	.	.
Cc1cccc2sc(NNC(=O)c3ccc(S(=O)(=O)N4CCCC(C)C4)cc3)nc12 (stereo not given)	40	38*	16	.	-11	-24	2
O=S(=O)(Nc1ncn[nH]1)c1ccc2ccccc2c1	8	51*	0	-5	18	41*	-2
CC(CCN1CCN(c2ccc(F)cc2)CC1)c1ccccc1 (stereo not given)	6	1	-7	36	-8	.	.
CC(C)Oc1ccc(C(=O)OCC(=O)N2CCCc3ccccc32)cc1	0	.	9	-7	.	.	.
Cc1ccccc1-c1nc(CS(=O)(=O)CC(=O)N2CCN(C)CC2)c(C)o1	1	6	2	-12	34	.	.
COc1ccc(S(=O)(=O)Nc2ccc3c(c2)C(=O)N([C@H](C)CO)C[C@H](C)[C@@H](CN(C)S(=O)(=O)c2cccs2)O3)cc1	5	.	-17	-5	.	.	.
Cc1ccc2nc(SCC(=O)Nc3ccc4c(c3)CCC4)[nH]c2c1	-11	-8	-5	.	-2	.	.
COC(=O)Oc1ccc(/C=C/C(=O)OC(C)C)cc1OC(=O)OC	54*	72*	-34	95*	-15	43*	-6
C=CCn1c(-c2cc3cccc(OC)c3o2)n[nH]c1=S	9	33*	34	29	28	-10	1
CC(C)NCC(O)c1ccc(O)c(O)c1 (stereo not given)	-2	66*	19	?	36	51*	-4
Cc1cc(C)c2c(=O)n(CC(=O)NCCCN3CCN(c4ccccc4F)CC3)sc2n1	.	47*	99*	.	26	-9	0
SMILES	H9c2 protect	PfM18AAP inh-1	PfG6PD inh	ALR inh	PHOSPHO1 block	PfM18AAP inh-2	CTSL1 confirm
COc1ccc(N2CCN(CCCn3c(=S)[nH]c4ncccc4c3=O)CC2)cc1	-4	45*	22	6	24	-38	-10
Clc1ccc(NCn2cncn2)nc1	4	78*	4	1	-11	63*	4
COc1ccc(-c2cn(-c3ccc(C)c(C)c3)c(=S)[nH]2)cc1OC	-11	32*	41	7	.	6	-2
COC(=O)c1ccc(COC(=O)c2ccc(CS(=O)(=O)c3ccc(C)cc3)cc2)cc1	-12	-7	-2	-3	5	.	.
CCCCOc1ccc(/C=c2\sc3ncnn3c2=O)cc1	10	76*	-2	31	-19	4	-1
Cc1c(Cl)cccc1N1C(=O)CC(N(O)c2ccccc2)C1=O (stereo not given)	0	33*	8	52	1	-8	0
COc1ccccc1CNc1nc(C)c(C(=O)N(C)C)s1	-4	34*	29	.	-71	-35	1
